Results taken from article PMC4336329 (PLoS ONE, 2015).
The whole screen tested about 310,000 compounds, of which about 14,000 (4.5%) showed an effect of 50% or more. The effect is printed as a negative number. This excerpt belongs to a sample that is enriched for strong results.

target: human ether-à-go-go-related gene (hERG) potassium channel (human, UniProt Q12809); assay: primary screen, population patch clamp on CHO cells stably expressing hERG; higher = less effect of the substance
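Further: peak tail current of the secondary pulse compared with the same well before compound.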

human ether-à-go-go-related gene (hERG) potassium channel, sequence (Q12809 whole entry, looked up): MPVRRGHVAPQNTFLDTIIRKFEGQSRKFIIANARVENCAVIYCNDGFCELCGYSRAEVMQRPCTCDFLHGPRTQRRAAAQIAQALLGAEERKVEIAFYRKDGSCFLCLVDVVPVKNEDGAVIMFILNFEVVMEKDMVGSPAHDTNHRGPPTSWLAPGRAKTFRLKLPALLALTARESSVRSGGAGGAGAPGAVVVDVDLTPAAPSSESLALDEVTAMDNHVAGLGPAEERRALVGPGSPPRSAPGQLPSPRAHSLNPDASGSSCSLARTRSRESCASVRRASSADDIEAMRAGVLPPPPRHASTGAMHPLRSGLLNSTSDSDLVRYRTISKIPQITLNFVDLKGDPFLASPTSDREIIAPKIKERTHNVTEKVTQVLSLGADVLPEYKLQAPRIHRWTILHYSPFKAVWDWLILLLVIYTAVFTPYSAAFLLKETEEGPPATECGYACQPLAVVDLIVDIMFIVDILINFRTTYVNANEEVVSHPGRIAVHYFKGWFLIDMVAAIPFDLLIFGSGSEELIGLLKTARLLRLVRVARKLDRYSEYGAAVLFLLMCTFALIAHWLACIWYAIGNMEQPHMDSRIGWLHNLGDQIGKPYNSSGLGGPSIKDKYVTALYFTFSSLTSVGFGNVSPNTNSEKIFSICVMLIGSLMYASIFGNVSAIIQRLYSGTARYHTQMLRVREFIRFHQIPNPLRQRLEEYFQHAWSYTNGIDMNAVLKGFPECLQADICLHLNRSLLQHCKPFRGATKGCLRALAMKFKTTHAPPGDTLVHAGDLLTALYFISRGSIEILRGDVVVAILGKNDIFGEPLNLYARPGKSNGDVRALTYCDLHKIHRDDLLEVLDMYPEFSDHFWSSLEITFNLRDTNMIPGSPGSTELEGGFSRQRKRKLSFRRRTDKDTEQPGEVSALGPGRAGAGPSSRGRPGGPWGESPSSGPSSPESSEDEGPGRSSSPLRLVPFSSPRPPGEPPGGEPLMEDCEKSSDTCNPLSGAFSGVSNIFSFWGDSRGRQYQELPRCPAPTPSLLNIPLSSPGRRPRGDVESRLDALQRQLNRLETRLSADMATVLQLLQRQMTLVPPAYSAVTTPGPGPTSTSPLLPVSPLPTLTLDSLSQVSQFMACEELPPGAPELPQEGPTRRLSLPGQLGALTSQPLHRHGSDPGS

SMILES | hERG current change (%, negative = inhibition) at 10uM [%]
c1cncc(-c2ccnc3ncnn23)c1 | -4.79
O=C(CN1CCN(CC(=O)Nc2ccccc2F)CC1)Nc1ccc2c(c1)OCCO2 | -71.2
CCCCn1c(O)c(/C(C)=N/NC(=O)Nc2ccccc2)c(=O)[nH]c1=O | 7.7
O=C(c1cccc(S(=O)(=O)N2CCOCC2)c1)N1CCN(C/C=C/c2ccccc2)CC1 | -46.3
COc1ccccc1CNC(=O)COc1ccc2c(c1)CCC2 | -1.2
COc1ccc(CNC(=O)N2CCN(c3ccc(F)cc3)CC2)cc1 | -6.24
CC(C)(C)NC(=O)c1ccc(NC(=O)c2ccccc2-c2ccccc2C(=O)O)cc1 | 25.2
CCOC(=O)c1sc2nc(CSc3ccccc3)[nH]c(=O)c2c1C | 3.8
Cc1cc(/C=C2/C(=N)N3C(=NC2=O)SN=C3S(C)(=O)=O)c(C)n1-c1ccccc1 | 0.917
O=C(/C=C/c1ccccc1)N1CCC(c2ccccc2)C1 (stereo not shown) | -57.6
CCN(CC)CCN(CC)Cc1ccccc1Br | -19.8
COc1ccc(N2CCN(C(=O)c3ccc(CS(=O)Cc4ccc(Cl)cc4)o3)CC2)cc1 (stereo not shown) | -50.1
CCOC(=O)c1[nH]c2ccc(F)cc2c1NC(=O)CN1CCN(C/C=C/c2ccccc2)CC1 | -80.7
NC(=O)c1cccnc1OCC(F)(F)F | 2.21
COc1ccc(Cl)c2sc(N(CCN(C)C)C(=O)c3ccc4c(c3)OCCO4)nc12.Cl | -29.2
COc1ccccc1NC(=O)c1cc(C(=O)O)ccc1C(=O)O | 20.4
COc1cccc(CNc2ccccc2O)c1OCc1ccccc1F | -1.17
CCCCN1C(=O)C(=O)N(CC(=O)N2N=C3/C(=C/c4ccco4)CCCC3C2c2ccco2)C1=O (stereo not shown) | -75
Cc1ccc(C2CC(c3ccc(NS(C)(=O)=O)cc3)=NN2C(=O)c2ccco2)cc1 (stereo not shown) | -78.5
COC(=O)c1c(SCC(=O)Nc2ccc(C)c(C)c2)nc(=O)[nH]c1C | 2.16
CC(=O)c1cccc(N2C(=O)C3C4CCC(C4=C(C)C)C3C2=O)c1 (stereo not shown) | 21.1
O=C(Nc1ccc2c(c1)OCCO2)C1CCC1 | 7.7

SMILES | hERG current change (%, negative = inhibition) at 10uM [%]
COc1ccc(-c2cn(Cc3ccc(C(N)=O)cc3)c(-c3ccc(Cl)nc3)n2)cc1 | -71.4
COc1ccc(NC(=O)C2CCN(C(=O)[C@@H]3Cc4ccccc4CN3C(=O)OC(C)(C)C)CC2)cc1 | 2.02
COc1nccc(C(F)(F)F)c1C(=O)NC(=O)Nc1ccccc1 | -8.51
N#Cc1ccc(C2=CC(=O)C[C@H](c3ccc(F)cc3)C2)cc1 | -72.1
CCOC(=O)c1[nH]c(Cc2[nH]c(C(=O)OCC)c(C)c2CCC(=O)OC)c(CCC(=O)OC)c1C | 3.71
CC(C#N)(NC(=O)CN1CCN(S(=O)(=O)c2ccccc2Cl)CC1)C1CC1 (stereo not shown) | 5.18
COc1ccc(N2CCN(C(=O)c3cc(-c4cc(OC)ccc4OC)nc4ccccc34)CC2)cc1 | -1.23
COC1CCCN(C(=O)c2ccc(OC3CCN(S(=O)(=O)N(C)C)CC3)cc2)C1 (stereo not shown) | 8.14
CC(=O)Nc1ccc(S(=O)(=O)N2CCCC(C(=O)O)C2)cc1 (stereo not shown) | -3.16
CN(C)CCC(O)c1ccccc1 (stereo not shown) | 9.45
CCCC(=O)OCC(=O)Nc1cc(Cl)ccc1[N+](=O)[O-] | 16.8
Cc1ccc2sc(N(CCCN(C)C)C(=O)c3ccc(S(=O)(=O)N(C)C4CCCCC4)cc3)nc2c1C.Cl | -8.13
CCCC[n+]1ccn(C2=C([O-])c3ccccc3C(=O)/C2=N\S(=O)(=O)c2ccc(Br)cc2)c1 | -20.7
CCOC(=O)Cc1csc(NC(=O)Cc2ccccc2)n1 | 1.37
COc1ccc(OC)c(-c2nc(CN3CCN(C(=O)c4ccco4)CC3)c(C)o2)c1 | -21.9
CCOC(=O)c1cccc(NC(=O)CSc2nnc(COc3ccc(Cl)cc3)o2)c1 | 16.3
O=C(c1cc2cc(F)ccc2[nH]1)N1CCN(c2ccc(F)cc2)CC1 | -4.93
Cl.OC(COCc1ccc2c(c1)OCO2)CN1CCN(Cc2ccccc2)CC1 (stereo not shown) | -33.1
CCN1C(=O)C(CC(=O)Nc2ccc(F)cc2)N(CCCN2CCN(c3ccc(F)cc3)CC2)C1=S (stereo not shown) | -62.2
CCOC(=O)c1c(C)[nH]c(C(=O)COC(=O)c2ccccn2)c1C | -17
CSCCCNC(=S)Nc1cccc(S(=O)(=O)NC2=NCCC2)c1 | 32.8
Cc1ccc(C(=O)c2ccccc2C(=O)O)c(O)c1 | 1.4

SMILES | hERG current change (%, negative = inhibition) at 10uM [%]
COc1ccc(/C=C/CN2CCC(Oc3ccc(C(=O)N4CCCCC4)cc3)CC2)cc1 | -53.6
Cn1c(CCN2CCN(c3ccccn3)CC2)nc2cc(NS(=O)(=O)c3ccc(Cl)cc3)ccc21 | -84.3
CCc1ccc(OCC(=O)NNC(=O)c2nn(CC)c(=O)c3ccccc23)cc1 | -57.9
NC(=O)N1N=C2/C(=C/c3ccccc3)CCCC2C1c1ccccc1 (stereo not shown) | -17.1
COc1ccc(CN2CCCC(CO)(Cc3ccc(F)cc3)C2)cc1C (stereo not shown) | -47.7
Cc1ccccc1CCNCc1cc2cccc(C)c2[nH]c1=O | -52.2
O=C(c1ccco1)N1CCN(C(=O)C2CC(c3ccc(Cl)cc3)=NO2)CC1 (stereo not shown) | -76.2
O=C(Cn1cccc1C(=O)c1ccccc1)NCCN1CCCCCC1 | -35.3
CCCSc1nnc2n(C)c(=O)c3c4c(sc3n12)CCC4 | -71.5
CCN1CCc2c(C#N)c(N3CCOCC3)nc(N3CCOCC3)c2C1 | 5.21
CCOc1cc(C)c(C(C)C)cc1S(=O)(=O)n1cnc(C)c1 | -18.7
CN(CCc1ccccc1)C1CCCN(C(=O)Cn2cccn2)C1 (stereo not shown) | -1.49
O=C(c1cc(-c2cccc(Cl)c2)nc2ccccc12)N1CCCC1 | -40.2
Cc1cccc(Nc2ccccc2C(=O)O)c1C | 2.88
CSc1cccc(NC(=S)N(CCN(C)C)C(C)c2ccncc2)c1 (stereo not shown) | -50.6
CC(=O)Nc1cc(C(=O)N2CCCC2)ccc1Sc1ccc(C)cc1 | -30.5
O=C(CN1CCCCC1)Nc1ccccc1-c1ccccc1 | -9.07
COc1cccc(C2CC(c3cccc(NS(C)(=O)=O)c3)=NN2C(=O)c2ccccc2)c1OC (stereo not shown) | -40.5
CSc1cccc(NC(=S)N(CCN(C)C)C(C)c2ccccn2)c1 (stereo not shown) | -36.2
O=C(c1cc2ccccc2oc1=O)N(Cc1ccco1)CC1CCCO1 (stereo not shown) | 6.96
O=C(COc1ccc(Br)cc1Cl)NC(=S)N1CCc2ccccc21 | 21.7
Clc1nc(CN2CCCCC2)nc2sc3c(c12)CCCC3 | -23.1

SMILES | hERG current change (%, negative = inhibition) at 10uM [%]
CC(C)c1nc(SCC(=O)NCc2ccccc2)n[nH]1 | 2.8
COc1ccc(C(=O)NCc2ccc3c(c2)CCO3)cc1 | 7.15
O=C(Cc1ccc(F)cc1)N/N=C/c1ccncc1 | -8.56
COc1ccc(C)cc1NC(=O)c1sc2ncn(CC(=O)N3CCCCC3)c(=O)c2c1C | 9.03
Fc1ccc(C(c2nnnn2Cc2cccs2)N2CCN(c3ccccc3)CC2)cc1 (stereo not shown) | -21.3
CSc1ccc(C2NC(=O)c3ccccc3N2)cc1 (stereo not shown) | 5.54
COc1ccc(C(=O)/C=C/Nc2ccc(S(=O)(=O)Nc3cc(OC)nc(OC)n3)cc2)c(OC)c1 | 19.4
O=C1NC(Cc2ccccc2)C(=O)N1Cc1cc([N+](=O)[O-])cc2c1OCOC2 (stereo not shown) | 7.47
CCN(C(=O)COC(=O)CSc1ccc(C(N)=O)cc1[N+](=O)[O-])C1CCCCC1 | 5.86
CCc1ccccc1NC(=O)C1CCCN1S(=O)(=O)c1ccc(-c2ccc(=O)[nH]n2)s1 (stereo not shown) | -54.7
Nc1ccccc1SCc1ccccc1 | -2.24
O=C(Nc1ccccc1)C1(c2ccccc2)CC1(Cl)Cl (stereo not shown) | -18.1
CCOC(=O)c1c(NC(=S)Nc2ccc(OC)cc2)sc2c1CCCCC2 | 12.5
COc1ccc(-n2nc(C(=O)NCc3ccco3)c3ccccc3c2=O)cc1 | -17.1
O=C(CSc1ccc2nnc(-c3ccncc3)n2n1)NCc1ccco1 | -25.8
O=C(NCCc1cn2ccccc2n1)c1cc(COc2c(F)cccc2F)on1 | -64.9
Cc1ncc(CN2CCN(CCC(C)C)C(CCO)C2)s1 (stereo not shown) | -20.1
COc1cc(-c2nnc(SC/C=C/c3ccccc3)n2N)cc(OC)c1OC | -3.66
CCOc1cc(C)c(C(C)C)cc1S(=O)(=O)n1ccc(C)n1 | -29.4
CCOC(=O)c1c(NC(=S)N2CCOCC2)sc2c1CCN(C(=O)OCC)C2 | -1.31
Cc1c2cnn(CC(=O)N3CCC4(CC3)OCCO4)c(=O)c2c(C)n1Cc1ccccc1F | 6.7
CCNC(=O)NC(=O)C(C)Oc1ccc(C(=O)OC)cc1 (stereo not shown) | 3.92
